Data on 61 molecules can be found in PubChem BioAssay AID2314 (National Center for Advancing Translational Sciences (NCATS), 2010).

Hit rate of the full screen: of about 300,000 compounds, about 37,000 (12%) were called active. The sample holds actives, similar compounds and a random draw of the others, so the mix is not that of the screen. A number with no mark means an inactive call. Cut-off read from the data, not from the text of the source: active = max response mostly above about 13% (no sharp cut-off); inactive = mostly below about 14%.

This experiment in a line: Cycloheximide Counterscreen for Small Molecule Inhibitors of Shiga Toxin. Note: read at 38.3 µM for the half of the compounds with a filed dose; 0% is about no effect. As to conditions: cell reporter, cycloheximide protein synthesis inhibition counterscreen; active compounds read high. A general note: A counterscreen serves to expose hits that act by an unwanted route or on another target.
`COc1ccc(CCNC(=O)CCc2cn(C)c3ccccc23)c(OC)c1`: the max response was 0.538%.
Take `O=C(CN1CCN(C(=S)NC2CCCC2)CC1)Nc1ccc(Oc2ccccc2)cc1`: the max response was -0.686%.
The figure for `CCCCCCSc1nsc(N)n1` is 23.1% (active); for `CC(C)(C)c1ccc(C(=O)N2CCC(C(=O)N3CCCCC3)CC2)cc1` it is -2.39%.
Next, `CC(=N\NC(=O)c1cc(Br)ccc1O)/C(=N/O)C(=O)Nc1ccccc1`: 23.2% (active).
Regarding `Cc1ccc(OCCOCCOc2ccc(Br)cc2/C=N\NC(=O)c2ccncc2)cc1`, the max response was -4.52%.
As for `O=C(NCCc1c[nH]c2ccccc12)C(=O)NCC1CCCO1` (stereo unspecified), the max response is -2.43%.
Consider `Cc1ccc(-n2ncc3c(Nc4cccc(C(=O)O)c4)ncnc32)cc1`, for which the max response was 45.3% (active).
As for `O=C(Nc1ccccc1)c1ccc(NC(=O)c2cccs2)cc1`, the max response is -4.38%.
Regarding `C=CCC1(CC=C)CCCN1C(=O)c1cc(COc2ccc(-n3cncn3)cc2)on1`, the max response was 7.87%.
With `Cc1ccc(NC(=O)Nc2ccccc2)c(Br)c1`, the max response is 64.5% (active).
Take `CC(C)Cc1cc(C(=O)NCCc2ccccc2)no1`: the max response is 53.1% (active).
Take `Cc1ccc(NC(=O)c2cccnc2C(=O)Nc2ccc(C)cc2)cc1`: the max response was -2.58%.
The figure for `CN(C)/C=C(/C(=O)c1ccccc1)S(=O)(=O)c1ccc(Cl)cc1` is 9.87%; for `NNC(=O)c1nnn(-c2nonc2N)c1CN1CCCC1` it is -0.43%.
The figure for `CC1CCN(S(=O)(=O)c2ccc(NC(=O)C3CC(=O)N(c4ccccc4)C3)cc2)CC1` (stereo unspecified) is -2.49%; for `CC(C)OCCCNC(=O)CNC(=O)c1cccs1` it is -3.03%.
The figure for `CCOC(=O)c1cnc(-n2nc(C)cc2C)nc1NNc1cc(C)nc(-c2ccccc2)n1` is -1.88%; for `COc1ccc(/C=N/Nc2cc(N3CCOCC3)nc(C)n2)c(OC)c1` it is -1.58%.
Consider `O=C(NC1CC1)c1ccc(-c2ccccc2)cc1`, for which the max response is 42.7% (active).
Next, `O=C(NCCS(=O)(=O)N1CCN(c2ccccc2F)CC1)c1ccc(Br)o1`: 8.75%; `COc1cc(C)c(C(C)C)cc1S(=O)(=O)n1ccnc1`: 0.42%.
For `O=C(Nc1ccc(N2CCN(C(=O)c3ccccc3)CC2)c(Cl)c1)c1ncn[nH]1`, the max response is -0.606%.
As for `S=c1[nH]nc(-c2cccnc2)n1/N=C/C(Cl)=C\c1ccccc1`, the max response is -2.93%.
As to `CCn1c(=O)c2ccccc2n(CC(=O)N2CCCc3ccccc32)c1=O`, the max response is -2.55%.
As to `CN(C)c1cccc(C(=O)N2CCC(n3nccc3NC(=O)C3CCOC3)CC2)c1` (stereo unspecified), the max response is 5.41%.
With `Cc1cc(=O)[nH]c2nnnn12`, the max response was 4.1%.
Take `COCc1cc(C)n(CC(=O)NCC2CCCO2)c(=O)c1C#N` (stereo unspecified): the max response was -6.37%.
Turning to `COC(=O)c1c(NC(=O)COc2ccc(Cl)cc2Cl)sc2c1CC(C)(C)NC2(C)C`, the max response is 0.749%.
The figure for `O=C(C1CC(=O)N(C2CCCCC2)C1)N1CCN(c2ccccc2)CC1` (stereo unspecified) is -1.46%.
Take `COC(=O)C(C(=O)Nc1cccc(C)n1)C1CCCCCC1` (stereo unspecified): the max response was 0.569%.
For the molecule `Cc1ccc(/C=N/NC(=O)c2cc3ccccc3cc2O)o1`, the max response is 19.4% (active).
The figure for `COc1ccc(CC(=O)Nc2c(C(N)=O)oc3ccccc23)cc1` is -1.28%; for `Cc1ccc(C(=O)N/C(=C\c2cn(S(=O)(=O)N(C)C)c3ccccc23)C(=O)N2CCCC2)cc1` it is -4.36%; for `O=C(c1cccnc1)N(c1cc2sc(=O)oc2c2ccccc12)S(=O)(=O)c1ccccc1` it is -2.05%.
On to `COc1ccc(CCNC(=O)c2cc(-c3ccc4c(c3)OCO4)on2)cc1OC`, for which the max response is -2.19%.
Next, `Cc1cccc(C(=O)NC(=S)N2CCN(c3ccc([N+](=O)[O-])cc3)CC2)c1`: -1.96%; `Cc1cc(C)cc(NC(=O)NC2CCN(CC(=O)Nc3cccc(Cl)c3C)CC2)c1`: -0.314%.
In the case of `CN(Cc1ccc(F)cc1Cl)S(=O)(=O)c1cccs1`, the max response was 15.3%.
The figure for `Cc1cccc(C2C3=C(CCCC3=O)N=C3c4ccccc4C(=O)C32)c1` (stereo unspecified) is -3.21%.
The figure for `Cc1cc(N/N=C\c2ccc(Br)cc2)nc(-n2nc(C)cc2C)n1` is -2.43%.
With `CCN(CC)c1ccc2oc(=O)c(C)nc2c1`, the max response was 16.6% (active).
The figure for `C=CCn1c(CNS(=O)(=O)c2ccc(Br)cc2)nnc1SC` is -1.32%; for `CCc1ccc(N2CC(C(=O)N3CCCCCC3)CC2=O)cc1` (stereo unspecified) it is 15.1%; for `O=C(O)/C(=C/c1cccnc1)NC(=O)c1ccccc1` it is 0.766%.
Next, `COc1cccc(-c2noc(C3CCCN(C(=O)c4ccc(F)cc4)C3)n2)c1` (stereo unspecified): 20.6% (active); `CCn1c(CSc2nc(C)cc(C)n2)nnc1SCC(N)=O`: -2.49%.
On to `C=CCn1c(CNC(=O)c2ccco2)nnc1SCC(=O)c1ccc(OC)cc1`, for which the max response is 0.446%.
Next, `Cc1nnc(SCC(=O)Nc2ccc(S(=O)(=O)Nc3ccc(Cl)nn3)cc2)s1`: -1.1%; `c1ccc(Nc2nc(-c3ccncc3)cs2)nc1`: 36.4% (active); `CCc1ccc(NC(=O)CN2C(=O)COc3ccc(S(=O)(=O)N4CCCC4)cc32)cc1`: -7.9%.
Next, `CC(=O)Oc1ccc(-c2cccc(C(=O)N3CCCCC3)c2)cc1`: 12.6% (active); `O=C(CCc1nnc(CCCCc2ccccc2)o1)NC(c1cccnc1)C(F)(F)F` (stereo unspecified): -3.39%; `Cc1nc2ccc(NC(=O)C(F)(F)F)cc2o1`: 1.37%.
The figure for `Cc1ccc(NC(=O)NC(=O)CSc2nnc(-c3ccc(OC(F)F)cc3)n2N)c(C)c1` is 11.8%.
With `Cc1ccc2cccc(OCCCOc3ccccc3CO)c2n1`, the max response is 13.2% (active).
Consider `C=CCn1c(SCc2c(C)noc2C)nc2sc3c(c2c1=O)CCC(C)C3` (stereo unspecified), for which the max response is -3.64%.
As for `COc1ccc(N(CC(=O)N2CCOCC2)S(=O)(=O)c2ccccc2)cc1Cl`, the max response is -0.709%.
The figure for `Cc1ccc(NC(=O)/C(=C/c2ccc([N+](=O)[O-])cc2)NC(=O)c2ccccc2)cc1` is -3.41%; for `C(=N/N1CCN(c2ccccc2)CC1)/c1cccs1` it is 36.9% (active).
The figure for `COc1ccc2c(c1)cc1n2CCN=C1NN` is 64.4% (active).
